Source: PubChem BioAssay (NCATS)
Several values for one entry are separate records, joined by “and”; a condition that tells them apart may be missing. Identical values can stand only once. Results filed as inconclusive are left out. Where a call stands in place of a potency, no number is given. Activity calls are given as the source filed them. Unless noted, calls follow the shape of the full dose curve.

Columns and labels:
[1] = biological target: Bile acid receptor (Homo sapiens) (UniProt Q96RI1); experiment: qHTS assay for small molecule antagonists of farnesoid X receptor signaling (AID 588526)
Bile acid receptor (Homo sapiens), sequence (Q96RI1 whole entry, looked up): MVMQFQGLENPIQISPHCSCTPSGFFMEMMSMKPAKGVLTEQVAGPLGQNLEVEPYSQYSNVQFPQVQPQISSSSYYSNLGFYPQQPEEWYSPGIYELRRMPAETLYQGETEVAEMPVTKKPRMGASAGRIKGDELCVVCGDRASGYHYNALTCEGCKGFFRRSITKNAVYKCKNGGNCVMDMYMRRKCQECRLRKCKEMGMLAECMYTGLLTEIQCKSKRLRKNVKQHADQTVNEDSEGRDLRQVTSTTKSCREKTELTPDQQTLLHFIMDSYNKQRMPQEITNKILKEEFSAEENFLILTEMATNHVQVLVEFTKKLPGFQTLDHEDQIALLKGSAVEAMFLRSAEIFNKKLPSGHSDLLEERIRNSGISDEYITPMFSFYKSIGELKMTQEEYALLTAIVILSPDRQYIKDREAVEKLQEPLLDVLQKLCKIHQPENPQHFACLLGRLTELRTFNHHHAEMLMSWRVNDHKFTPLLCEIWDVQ
In short: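 Concentration-response titrations were fitted to the Hill equation for half-maximal inhibition and maximal response, with data normalised to 50 uM chenodeoxycholic acid and DMSO control wells. Cells: FXR-UAS-bla HEK293T, dialyzed FBS.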

[2] = biological target: Glucocorticoid receptor (Homo sapiens) (UniProt P04150); experiment: qHTS assay for small molecule antagonists of glucocorticoid receptor signaling (AID 588533; active = well fitted inhibition curve with a large enough effect in the signal ratio, with a control signal flat, not every such curve was filed as active; the % refers to the signal ratio;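 also: cells stimulated with 2 nM dexamethasone as agonist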)
Glucocorticoid receptor (Homo sapiens), sequence (P04150 whole entry, looked up): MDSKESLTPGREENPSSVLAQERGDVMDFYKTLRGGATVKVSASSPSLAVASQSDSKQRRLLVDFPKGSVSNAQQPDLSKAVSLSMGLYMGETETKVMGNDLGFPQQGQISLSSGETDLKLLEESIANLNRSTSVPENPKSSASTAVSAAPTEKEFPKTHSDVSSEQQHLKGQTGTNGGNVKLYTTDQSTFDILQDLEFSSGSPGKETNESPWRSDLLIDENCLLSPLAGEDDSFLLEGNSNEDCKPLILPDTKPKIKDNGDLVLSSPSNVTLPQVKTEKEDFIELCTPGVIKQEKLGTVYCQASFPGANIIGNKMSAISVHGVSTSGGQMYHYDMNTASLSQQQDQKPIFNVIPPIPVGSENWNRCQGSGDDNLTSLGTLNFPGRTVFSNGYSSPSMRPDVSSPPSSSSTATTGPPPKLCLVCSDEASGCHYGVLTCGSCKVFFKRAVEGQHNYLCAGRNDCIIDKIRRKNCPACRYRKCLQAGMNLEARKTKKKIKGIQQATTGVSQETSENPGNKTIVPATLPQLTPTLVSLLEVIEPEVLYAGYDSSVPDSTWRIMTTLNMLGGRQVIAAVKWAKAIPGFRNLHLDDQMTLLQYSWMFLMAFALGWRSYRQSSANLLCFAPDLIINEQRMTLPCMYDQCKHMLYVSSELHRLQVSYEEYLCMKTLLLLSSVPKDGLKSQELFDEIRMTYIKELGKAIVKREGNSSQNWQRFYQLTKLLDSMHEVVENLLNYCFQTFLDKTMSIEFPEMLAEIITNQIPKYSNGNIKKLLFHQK
In short: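 Antagonist-mode qHTS: compound titrations added to GRE-bla HeLa cells, then dexamethasone 2 nM final; 18 h, 37 C. CCF4 FRET fluorescence normalized to dexamethasone and DMSO; IC50 from Hill fit.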

[3] = biological target: Peroxisome proliferator-activated receptor gamma (Homo sapiens) (UniProt P37231); experiment: qHTS assay for small molecule agonists of peroxisome proliferator-activated receptor gamma signaling (AID 588536; active = well fitted curve in the direction sought with a large enough effect in the signal ratio, with a control signal flat, not every such curve was filed as active; the % refers to the signal ratio)
Peroxisome proliferator-activated receptor gamma (Homo sapiens), sequence (P37231 whole entry, looked up): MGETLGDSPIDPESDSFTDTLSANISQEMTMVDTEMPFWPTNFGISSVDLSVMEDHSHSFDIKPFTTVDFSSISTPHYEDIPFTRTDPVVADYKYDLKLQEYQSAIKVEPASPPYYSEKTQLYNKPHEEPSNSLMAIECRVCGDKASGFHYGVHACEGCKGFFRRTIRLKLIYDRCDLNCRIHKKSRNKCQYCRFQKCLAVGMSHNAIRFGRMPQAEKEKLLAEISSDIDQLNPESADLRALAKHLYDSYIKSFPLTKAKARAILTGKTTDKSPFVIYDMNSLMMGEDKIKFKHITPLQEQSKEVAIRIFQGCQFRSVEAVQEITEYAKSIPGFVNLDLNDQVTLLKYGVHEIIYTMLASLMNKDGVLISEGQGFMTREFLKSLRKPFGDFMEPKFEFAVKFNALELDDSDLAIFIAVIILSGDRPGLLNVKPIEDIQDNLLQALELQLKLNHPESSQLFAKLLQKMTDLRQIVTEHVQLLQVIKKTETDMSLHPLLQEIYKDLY
In short: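 Cells were plated and held 6–6.5 h at 37 C, then compounds were added as a titration series. After a further 16 h, CCF4 dye was loaded for 2 h at room temperature and emission at 460/530 nm recorded.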

[4] = biological target: Vitamin D3 receptor (Homo sapiens) (UniProt P11473); experiment: qHTS assay for small molecule antagonists of vitamin D receptor signaling (AID 588541);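 also: receptor activated by calcitriol during compound treatment; series mostly up to about 77 µM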
Vitamin D3 receptor (Homo sapiens), sequence (P11473 whole entry, looked up): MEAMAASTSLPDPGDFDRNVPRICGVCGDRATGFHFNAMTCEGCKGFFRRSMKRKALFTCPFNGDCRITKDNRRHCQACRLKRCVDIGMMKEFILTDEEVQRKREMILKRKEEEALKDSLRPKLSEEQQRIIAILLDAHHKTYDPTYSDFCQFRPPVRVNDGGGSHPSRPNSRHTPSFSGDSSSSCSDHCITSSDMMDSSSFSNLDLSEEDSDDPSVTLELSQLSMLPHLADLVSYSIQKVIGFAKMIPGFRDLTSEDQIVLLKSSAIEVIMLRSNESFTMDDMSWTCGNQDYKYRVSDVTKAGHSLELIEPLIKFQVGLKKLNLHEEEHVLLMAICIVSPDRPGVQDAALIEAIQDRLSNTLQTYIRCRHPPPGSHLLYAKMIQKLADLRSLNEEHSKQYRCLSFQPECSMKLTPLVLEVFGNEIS
In short: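 VDR-UAS-bla HEK293T cells (2000/well, 2% charcoal-stripped FBS) were treated with titrated compounds plus 1-alpha,25-dihydroxyvitamin D3 (50 nM or 3 nM final) for 16 h at 37 C. CCF4 beta-lactamase fluorescence was read; Hill fits gave IC50.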

[5] = biological target: Vitamin D3 receptor (Homo sapiens) (UniProt P11473); experiment: qHTS assay for small molecule agonists of vitamin D receptor signaling (AID 588543)
In short: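 Reporter cells (HEK293T, VDR-UAS-bla) were seeded in medium with 2% charcoal-stripped serum and incubated 5 h, then compounds in concentration series were added for 16 h at 37 °C. Stimulation was scaled between DMSO basal and 50 nM 1α,25-dihydroxyvitamin D3.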

[6] = biological target: Peroxisome proliferator-activated receptor gamma (Homo sapiens) (UniProt P37231); experiment: qHTS assay for small molecule antagonists of peroxisome proliferator-activated receptor gamma signaling (AID 588537; active = well fitted inhibition curve with a large enough effect in the signal ratio, with a control signal flat, not every such curve was filed as active; the % refers to the signal ratio;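 also: reporter cells co-stimulated with 50 nM rosiglitazone agonist during compound treatment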)
In short: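 Compounds are tested as concentration series for inhibition of rosiglitazone-driven (50 nM) reporter expression in GeneBLAzer PPAR-gamma-UAS-bla HEK293 cells. After 16 h at 37 C, CCF4 substrate is added for 2 h at room temperature and blue/green fluorescence is measured.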

[7] = biological target: Glucocorticoid receptor (Homo sapiens) (UniProt P04150); experiment: qHTS assay for small molecule agonists of glucocorticoid receptor signaling (AID 588532; active = well fitted curve in the direction sought with a large enough effect in the signal ratio, with a control signal flat; the % refers to the signal ratio); conditions: HeLa MMTV-bla, beta-lactamase ratio, agonist, 18 h; stronger effect = higher value; percent of dexamethasone control, DMSO zero
In short: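 Titration series, up to 92 uM, applied to GRE-bla HeLa cells for 18 h at 37 C. Detection by CCF4 FRET substrate after 2 h at RT.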

[8] = qHTS assay for small molecule antagonists of peroxisome proliferator-activated receptor delta signaling (AID 588535; active = well fitted inhibition curve with a large enough effect in the signal ratio, with a control signal flat, not every such curve was filed as active; the % refers to the signal ratio;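 as to max response: cells co-treated with a PPAR-delta agonist as stimulator during compound exposure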); conditions: HEK293T PPARd-UAS-bla, beta-lactamase FRET ratio, 18 h; 460 nm channel
In short: (§1)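 Inhibition of PPAR-delta response element-driven beta-lactamase expression is measured in HEK293T cells exposed to a compound titration series for 18 hrs at 37 C. Half-maximal inhibition comes from Hill equation fitting.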

[9] = biological target: Peroxisome proliferator-activated receptor delta (Homo sapiens) (UniProt Q03181); experiment: as above
Peroxisome proliferator-activated receptor delta (Homo sapiens), sequence (Q03181 whole entry, looked up): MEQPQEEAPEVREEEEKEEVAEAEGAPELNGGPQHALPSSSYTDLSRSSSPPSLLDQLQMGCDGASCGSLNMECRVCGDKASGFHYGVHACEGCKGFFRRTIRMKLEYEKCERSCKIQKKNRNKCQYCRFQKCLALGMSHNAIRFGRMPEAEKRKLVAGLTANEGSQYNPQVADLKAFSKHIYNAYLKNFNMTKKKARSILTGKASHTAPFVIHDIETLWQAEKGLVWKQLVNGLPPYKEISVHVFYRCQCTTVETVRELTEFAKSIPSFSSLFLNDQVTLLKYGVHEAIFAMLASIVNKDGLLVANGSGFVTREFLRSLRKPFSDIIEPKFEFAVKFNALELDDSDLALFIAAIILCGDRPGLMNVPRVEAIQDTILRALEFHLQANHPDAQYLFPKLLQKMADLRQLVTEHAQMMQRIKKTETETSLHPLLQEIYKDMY
In short: as §1

Compound | outcome [1] | outcome [2] | outcome [3] | outcome [4] | outcome [5] | outcome [6] | activation [7] | max response [8] | Potency [9]
CCOCCO | inactive | inactive | inactive | inactive | inactive | – | – | – | –
CC(C)(C)OC=O | inactive | inactive | inactive | inactive | inactive | inactive | – | – | –
N#CC1(O)CCCCC1 | inactive | – | inactive | inactive | inactive | – | 0.0169% (inactive) | 12% | inactive
CCC(C)O (centres undefined) | inactive | – | – | inactive | inactive | – | 0.0998% (inactive) | -23.2% | inactive
CC1CCC2CC1C2(C)C (centres undefined) | inactive | – | inactive | – | – | – | -2.14% (inactive) | – | –
CCC(=O)/C=C/C1C(C)=CCCC1(C)C (centres undefined) | inactive | – | – | inactive | inactive | inactive | -2.65% (inactive) | 2.01% | inactive
CCCCCCCCCCCCOCC1CO1 (centres undefined) | inactive | inactive | inactive | – | inactive | – | – | 36.4% | inactive
O=C1CCC(=O)O1 | inactive | inactive | inactive | inactive | inactive | – | – | 24.1% | inactive
CC(=O)c1cccc([N+](=O)[O-])c1 | inactive | inactive | inactive | inactive | inactive | – | – | 13.5% | inactive
C=Cc1ccc(C=C)cc1 | inactive | inactive | inactive | inactive | inactive | – | – | -5.46% | inactive
Cc1cc(C)cc(N)c1 | inactive | – | inactive | inactive | inactive | inactive | -0.353% (inactive) | -0.443% | inactive
COc1cccc(N)c1 | inactive | inactive | – | inactive | inactive | – | – | – | –
CC(C)CCOC(=O)/C=C/c1ccccc1 | inactive | – | inactive | inactive | inactive | – | -0.0444% (inactive) | 17.3% | inactive
CCC(C)(C)OC | inactive | inactive | – | – | – | – | – | 12.9% | inactive
Nc1cc(Cl)c(N)c(Cl)c1 | inactive | – | inactive | inactive | inactive | inactive | 0.447% (inactive) | 7.4% | inactive
CC(=O)Nc1ccc(N)cc1 | inactive | inactive | – | inactive | inactive | – | – | – | –
CN(C)CCCCl | inactive | inactive | – | inactive | inactive | – | 13.4% (inactive) | – | –

Compound | outcome [1] | outcome [2] | outcome [3] | outcome [4] | outcome [5] | outcome [6] | activation [7] | max response [8] | Potency [9]
FC(F)(F)c1ccccc1Cl | inactive | – | inactive | inactive | inactive | inactive | 6.11% (inactive) | 25.6% | inactive
Cc1ccc(C)c(O)c1 | inactive | – | inactive | inactive | inactive | – | 4.8% (inactive) | 7.19% | inactive
CCOCCOCC | inactive | inactive | inactive | inactive | inactive | – | – | -23% | inactive
FB(F)F | inactive | – | inactive | inactive | inactive | inactive | 3.97% (inactive) | 9.97% | inactive
Clc1ccc(Cl)c(Cl)c1Cl | inactive | inactive | inactive | inactive | inactive | inactive | – | 9.65% and -40.7% | inactive
c1ccc(Oc2ccccc2)cc1 | inactive | inactive | – | inactive | inactive | – | – | -19.2% and -5.05% | inactive
CCCCCCC(=O)O | inactive | inactive | – | inactive | inactive | – | – | -11.6% | inactive
CCCCCO | inactive | – | – | inactive | inactive | – | 4.01% (inactive) | -5.82% | inactive
C=C(C)C1CC=C(C)C(OC(C)=O)C1 (centres undefined) | inactive | inactive | inactive | inactive | inactive | inactive | – | 6.72% | inactive
Nc1cc(Cl)c([N+](=O)[O-])cc1O | inactive | inactive | – | inactive | inactive | – | – | – | –
CCCCC(C=O)CC (centres undefined) | inactive | – | inactive | inactive | inactive | – | -0.985% (inactive) | -2.18% | inactive
COC(=O)CCC(=O)OC | inactive | inactive | inactive | inactive | inactive | inactive | – | -38.8% | inactive
CC#N | inactive | inactive | – | – | – | – | – | 21.5% | inactive
CNC(=O)c1ccccc1 | inactive | – | inactive | inactive | inactive | inactive | -1.59% (inactive) | 1.71% | inactive
CC(CCl)OC(C)CCl (centres undefined) | – | inactive | inactive | – | – | – | 1.48% (inactive) | 6.69% | inactive
O=[N+]([O-])c1ccc2nc[nH]c2c1 | inactive | – | inactive | – | – | inactive | – | – | –
